From PubChem BioAssay (NCATS)
Records with an inconclusive call do not appear. Activity calls are given as the source filed them. Calls follow the shape of the dose curve; as a rule, active = well fitted inhibition curve with a large enough effect; inconclusive = small, poorly fitted or top-dose-only effect; inactive = flat fitted curve, though single readings scatter.

Assays:
CRL-7250 = normal cell line; experiment: Cytotoxic Profiling of Annotated Libraries Using Quantitative High-Throughput Screening (AID 1296008); settings: Five cell lines viability, CellTiter-Glo ATP luminescence, 48-72 h; max response: hits give low values; as to max response: % is scaled to controls: 0 for no effect and ±100 for the full control effect
Procedure, shortened: (§1)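 Cells exposed to compounds for 48 or 72 hr at 37 degrees Celsius. Viability read as ATP-coupled luminescence with CellTiter-Glo after 10 min at room temperature.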

HEK293 = experiment: as above; settings: Five cell lines viability, CellTiter-Glo ATP luminescence, 48-72 h; max response: hits give low values
Procedure, shortened: as §1

HaCat [1] = experiment: as above; settings: Five cell lines viability, CellTiter-Glo ATP luminescence, 48-72 h; max response: hits give low values
Procedure, shortened: as §1

KB-3-1 = experiment: as above; settings: Five cell lines viability, CellTiter-Glo ATP luminescence, 48-72 h; max response: hits give low values
Procedure, shortened: as §1

NIH3T3 = experiment: as above; settings: Five cell lines viability, CellTiter-Glo ATP luminescence, 48-72 h; max response: hits give low values
Procedure, shortened: as §1

HACAT [2] = experiment: qHTS assay to identify novel small-molecules to repurpose for Merkel cell carcinoma treatment (AID 1296009); settings: MCC and control cell lines, CellTiter-Glo viability, 72 h; at 44.8 µM (top of the series) unless noted
Procedure, shortened: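 Dose-response viability screen; 72 hr exposure at 37 degree celsius; CellTiter-Glo added, 10 min room temperature, luminescence read; RLUs scaled between no-cell and DMSO wells.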

Measured: max response
Also: nearly all actives have a fitted effect of over 60% in size.

COc1ccc(CC(NC(C)=O)C(=O)O)cc1 (configuration not stated)
inactive: CRL-7250 0.775% | HEK293 -3.66% | HaCat [1] | KB-3-1 6.09% | NIH3T3 1.53% | HACAT [2]

COc1cccc(OC)c1-c1ccc(C[C@H](NC(=O)c2c(Cl)cccc2Cl)C(=O)O)cc1
inactive: CRL-7250 1.89% | HEK293 -9.99% | HaCat [1] | KB-3-1 | NIH3T3 | HACAT [2]

CC(C)Oc1ccc(-c2nc(-c3cccc4c3CCC4NCCC(=O)O)no2)cc1C#N (configuration not stated)
inactive: CRL-7250 0.795% | HEK293 -10.1% | HaCat [1] | KB-3-1 8.29% | NIH3T3 | HACAT [2]

C=C1CC[C@@H]2[C@](C)(CO)[C@H](O[C@@H]3O[C@H](CO)[C@@H](O)[C@H](O)[C@H]3O)CC[C@@]2(C)[C@@H]1C/C=C1/C(=O)OC[C@H]1O
inactive: CRL-7250 -3.97% | HEK293 -5.74% | HaCat [1] | KB-3-1 -0.713% | NIH3T3 -0.313% | HACAT [2] inactive [at 17.4 µM]

C=C1C2(C)CC3C4(C)C=CC(=O)OC(C)(C)C4CCC3(C)C1(C(=O)OC)C(=O)C(C)(O)C2=O (configuration not stated)
inactive: CRL-7250 -7.15% | HEK293 -101% | HaCat [1] | KB-3-1 | NIH3T3 | HACAT [2] inactive [at 17.4 µM]

C[C@@H]1O[C@@H](O[C@H]2[C@H](O)[C@@H](O[C@@H]3O[C@H](CO)[C@H](O)[C@H](O)[C@H]3O)[C@H](O[C@H]3CC[C@@]4(C)C(CC[C@]5(C)C4CC=C4[C@@H]6CC(C)(C)CC[C@]6(C(=O)O[C@@H]6O[C@H](CO)[C@@H](O)[C@H](O)[C@H]6O)CC[C@]45C)C3(C)C)O[C@@H]2C(=O)O)[C@H](O)[C@H](O)[C@H]1O (some centres not stated)
inactive: CRL-7250 -0.719% | HEK293 0.183% | HaCat [1] | KB-3-1 9.11% | NIH3T3 -6.48% | HACAT [2] inactive [at 9.27 µM]

COc1cnc(-c2ccc(Cn3c(CC(C)(C)C(=O)O)c(SC(C)(C)C)c4cc(OC[C@@H]5Cc6ccccc6N5C(C)=O)ccc43)cc2)nc1
inactive: CRL-7250 -2.77% | HEK293 -2.16% | HaCat [1] | KB-3-1 -12.4% | NIH3T3 -14.7% | HACAT [2]

CC(=O)NC(C(=O)OC1CCC(C)(C)C2CC=C3C(=O)OCC3C12C)C(C)C (configuration not stated)
inactive: CRL-7250 | HEK293 -2.64% | HaCat [1] | KB-3-1 | NIH3T3 4.96% | HACAT [2]

CN(C)CCC[C@]1(c2ccc(F)cc2)OCc2cc(C#N)ccc21
inactive: CRL-7250 1.86% | HEK293 -1.92% | HaCat [1] | KB-3-1 -2.48% | NIH3T3 | HACAT [2]

Fc1ccccc1-c1nc2ccn(Cc3ccc(-c4ccc(C(F)(F)F)cc4C(F)(F)F)nn3)cc-2n1
inactive: CRL-7250 1.68% | HEK293 -5.52% | HaCat [1] | KB-3-1 -0.729% | NIH3T3 -4.04% | HACAT [2]

CC1(CO)CCCC2(C)C1C(OC(=O)c1ccccc1)CC1C(=O)OCC12O (configuration not stated)
inactive: CRL-7250 -1.52% | HEK293 -0.598% | HaCat [1] | KB-3-1 5.44% | NIH3T3 | HACAT [2]

CC1(C)CC[C@]2(C(=O)OC3OC(CO)C(O)C(O)C3O)CC[C@]3(C)C(=CCC4[C@@]5(C)C[C@@H](O)[C@H](OC6OC(C(=O)O)C(O)C(O)C6O)C(C)(C)C5CC[C@]43C)[C@@H]2C1 (some centres not stated)
inactive: CRL-7250 2.21% | HEK293 3.34% | HaCat [1] | KB-3-1 7.37% | NIH3T3 -4.63% | HACAT [2] inactive [at 9.27 µM]

C=C1CC2C3(C)C=CC(=O)OC(C)(C)C3CC(OC(C)=O)C2(C)C2C(=O)OC(C)C(=O)C12C (configuration not stated)
inactive: CRL-7250 -1.41% | HEK293 -7.78% | HaCat [1] | KB-3-1 1.96% | NIH3T3 | HACAT [2] inactive [at 17.4 µM]

Cc1cc(OCCN2CCOCC2)nn1-c1ccc2ccccc2c1
inactive: CRL-7250 -11.2% | HEK293 -15.6% | HaCat [1] | KB-3-1 -10.7% | NIH3T3 2.01% | HACAT [2]

O=C(O)c1cc(O[C@@H]2O[C@H](CO)[C@@H](O)[C@H](O)[C@H]2O)ccc1O
inactive: CRL-7250 -1.11% | HEK293 -8.21% | HaCat [1] | KB-3-1 1.47% | NIH3T3 | HACAT [2]

CCNC(=O)C1CC(F)(c2ccc(CN3CCCC3)c(F)c2)C1 (configuration not stated)
inactive: CRL-7250 | HEK293 -0.849% | HaCat [1] | KB-3-1 3.84% | NIH3T3 | HACAT [2]

COc1ccc(S(=O)(=O)Nc2nc(-c3cccc([N+](=O)[O-])c3)cs2)cc1OC
inactive: CRL-7250 -1.12% | HEK293 2.2% | HaCat [1] | KB-3-1 6.48% | NIH3T3 | HACAT [2]

O=C(O)CC1CCC(c2ccc(NC(=O)c3nnc(Nc4ccc(F)c(F)c4)o3)cc2)CC1 (configuration not stated)
inactive: CRL-7250 1.15% | HEK293 1.04% | HaCat [1] | KB-3-1 | NIH3T3 | HACAT [2]

CC(=O)O[C@@H]1C(O)C[C@@]2(C)C(CC[C@@H](C)C23Cc2c(O)cc4c(c2O3)CNC4=O)C1(C)C (some centres not stated)
inactive: CRL-7250 0.238% | HEK293 1.81% | HaCat [1] | KB-3-1 -3.56% | NIH3T3 -7.87% | HACAT [2] inactive [at 17.4 µM]

CC1(O)CC(O)C2C(C(=O)O)=COC(OC3OC(CO)C(O)C(O)C3OC(=O)/C=C/c3ccc(O)cc3)C21 (configuration not stated)
inactive: CRL-7250 2.15% | HEK293 1.1% | HaCat [1] | KB-3-1 6.91% | NIH3T3 | HACAT [2] inactive [at 17.4 µM]

CNC(=O)c1ccc2c(c1)CCO[C@H]2CCN1CCN(c2ccc(C(N)=O)cc2)CC1
inactive: CRL-7250 0.998% | HEK293 3.1% | HaCat [1] | KB-3-1 -1.44% | NIH3T3 | HACAT [2]

CC1(C(=O)O)CCCC2(C)C3CCC4CC3(CCC12)CC4C(=O)O (configuration not stated)
inactive: CRL-7250 | HEK293 1.27% | HaCat [1] | KB-3-1 6.21% | NIH3T3 | HACAT [2]

COc1cc(O)c2c(c1Cl)CC(C)OC2=O (configuration not stated)
inactive: CRL-7250 | HEK293 -0.0766% | HaCat [1] | KB-3-1 3.15% | NIH3T3 | HACAT [2]

CC(=O)OCC1OC(O[C@H]2CC[C@@]3(C)C(CC[C@]4(C)C3CC=C3[C@@H]5CC(C)(C)CC[C@]5(C(=O)O)CC[C@]34C)[C@]2(C)CO)C(O)C(O)C1OC1OC(C)C(O)C(OC2OCC(O)C(O)C2O)C1O (some centres not stated)
inactive: CRL-7250 | HEK293 -5.43% | HaCat [1] | KB-3-1 | NIH3T3 | HACAT [2] inactive [at 9.27 µM]

O=C(NCC(=O)N1CCCC1)Nc1ccc2ccccc2c1
inactive: CRL-7250 3.04% | HEK293 2.51% | HaCat [1] | KB-3-1 | NIH3T3 -1.06% | HACAT [2]

Nc1ncnc2c1ncn2[C@H]1O[C@@H](C(=O)N2CCN(CC(=O)Nc3cccc4c3CNC4=O)CC2)[C@H](O)[C@@H]1O
inactive: CRL-7250 | HEK293 1.78% | HaCat [1] | KB-3-1 | NIH3T3 | HACAT [2]

COC(=O)C1=CO[C@@H](O[C@@H]2O[C@H](CO)[C@@H](O)[C@H](O)[C@H]2O)[C@@H]2[C@@H](C)[C@@H](O)C(O)[C@H]12 (some centres not stated)
inactive: CRL-7250 -0.07% | HEK293 -12.7% | HaCat [1] | KB-3-1 | NIH3T3 | HACAT [2] inactive [at 17.4 µM]
